This is one part of a sample in which hits are shown more often than they occur.
CBX7 inh – inhibitors of human CBX7 binding to H3K27me3 peptide. AID 1224903. AlphaScreen His6-CBX7 / biotin-H3K27me3 peptide binding; stronger effect = lower value. actives 1.1% (n = 66,000). normalised signal (fraction of DMSO) (test concentration not listed). O95931; in the data active = normalised signal below about 0.5
Target sequence (O95931 whole entry, looked up): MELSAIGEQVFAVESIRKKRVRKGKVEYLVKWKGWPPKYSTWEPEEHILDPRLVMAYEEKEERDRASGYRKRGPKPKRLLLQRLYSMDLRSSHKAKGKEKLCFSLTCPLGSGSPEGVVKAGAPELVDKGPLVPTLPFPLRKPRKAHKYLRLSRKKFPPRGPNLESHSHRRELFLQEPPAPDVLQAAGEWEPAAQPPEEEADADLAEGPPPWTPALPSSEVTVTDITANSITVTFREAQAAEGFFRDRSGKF
Active calls of the source: *.

SMILES | CBX7 inh
Brc1ccc(OCc2ccccc2)c2ncccc12 | 1
CCCC1=Nc2cc(C(=O)NC3CC3)ccc2Sc2ccc(C)cc21 | 1
CCCn1cnc2cc(NCc3ccc(Br)cc3)ccc21 | 0.33*
CCOc1ccccc1NS(=O)(=O)c1ccc2c(c1)CCN2C(=O)C1CCC1 | 1
CCc1ccccc1NC(=O)c1noc2c1CCc1cc(OC)ccc1-2 | 1.1
Cc1nc2ccccn2c1-c1csc(Nc2ccc(Cl)cc2)n1 | 0.95
Cc1oc(-c2ccccc2)nc1CN1CCCC(C(=O)O)C1 (stereo not drawn) | 1
CCc1nnc(NC(=O)c2ccc(S(=O)(=O)N(C)c3ccccc3)cc2)o1 | 0.68
CC(C)OC(=O)c1c(NC(=O)COc2cccc(C(F)(F)F)c2)sc2c1CCCC2 | 1
CCOc1ccc(N2C(=O)c3ccccc3C2Nc2ccc(C)cc2)cc1 (stereo not drawn) | 0.92
CCOc1ccc(C(=O)Nc2cccc(C)c2)cc1Br | 0.93
CCc1ccc(-c2csc(Nc3ncccn3)n2)cc1 | 1.1
COc1cccc(OCC(O)CN2CCC(C)CC2)c1 (stereo not drawn) | 0.98
CC1CC(C)CN(S(=O)(=O)c2ccc3c(c2)N(CC(=O)NCCc2ccccc2)C(=O)CO3)C1 (stereo not drawn) | 1
O=c1c2ccccc2c(-c2ccccc2)nn1CCc1ccccn1 | 1
COc1ccc(-c2nc(-c3ccccc3)c(-c3ccccc3)[nH]2)c(OC)c1 | 0.37*
CCOC(=O)c1cnc2ccc(OC)cc2c1Nc1ccc(OC)cc1 | 0.58
CCOc1ccc2nc(N3CCCC(C(=O)Nc4c(C)cccc4C)C3)sc2c1 (stereo not drawn) | 1.3
CCn1cnc2cc(NCc3ccncc3)ccc21 | 0.96
Cc1cc2ccccc2c(=O)n1CC(=O)N1CCN(c2ccccn2)CC1 | 0.98
NS(=O)(=O)c1ccc(Nc2nc(-c3ccc(Br)cc3)cs2)cc1 | 0.8
COCCCNC(=O)c1nc(-c2ccccc2F)oc1C | 1
COc1ccc(S(=O)(=O)NCCc2c(C)[nH]c3ccc(C)cc23)c2ccccc12 | 0.8
CCCN1CCN(C(=O)C2CCCN(c3nc4ccc(OCC)cc4s3)C2)CC1 (stereo not drawn) | 0.29*
CCOc1ccc(-n2nc(C(=O)NCc3ccccc3OC)c3ccccc3c2=O)cc1 | 0.85
SMILES | CBX7 inh
O=C(COc1ccc(F)cc1)Nc1c(C(=O)c2ccccc2)oc2ccccc12 | 1
CC(C(=O)NCc1ccccn1)N1C(=O)COc2ccc(Cl)cc21 (stereo not drawn) | 0.82
COc1ccc(OC)c(NC(=O)c2sc3ncn(CC(=O)N4CCC(C)CC4)c(=O)c3c2C)c1 | 1
CC(=O)C12c3ccccc3C(c3ccccc31)C1C(=O)NC(=O)C12 (stereo not drawn) | 0.78
COc1ccc(-c2nc3cc(C)ccn3c2Nc2ccccc2C)cc1 | 0.78
COc1ccc(CN2C(=O)c3cccnc3C2Nc2ccc(OC)c(Cl)c2)cc1 (stereo not drawn) | 0.16*
N#Cc1nc(-c2ccc(F)cc2)oc1N1CCCCCC1 | 0.79
Cc1cccc(NC(=O)Cn2cc(S(=O)(=O)c3ccccc3)c(=O)c3cc(Cl)ccc32)c1 | 0.91
CC(C)N(Cc1ccccc1)C(=O)c1c[nH]c2ccc(S(=O)(=O)Nc3ccccc3F)cc2c1=O | 0.77
CCNc1ccc(Br)cc1-c1nc2ccccc2n(CC)c1=O | 0.27*
Cc1cc2ccccc2c(=O)n1CC(=O)N1CCC(C(N)=O)CC1 | 1
COc1cccc(Nc2nc(-c3ccc(F)cc3)cs2)c1 | 0.47*
CCc1ccc(-c2nc(C(=O)NC(C)CC)c(C)o2)cc1 (stereo not drawn) | 0.94
O=C(CN1CCCC1)Nc1c2c(nc3c1CCC3)CCC2 | 0.27*
O=C(NCCCn1ccnc1)c1ccc(C#Cc2ccccc2)cc1 | 0.11*
Oc1cccc2ccc(Oc3cccc4cccnc34)nc12 | 1
CCn1c(C(=O)N2CCCC(C(=O)N3CCN(c4cccc(C)c4)C(C)C3)C2)cc2sccc21 (stereo not drawn) | 0.6
O=C(Cn1c(Cc2ccccc2)nc2sc3c(c2c1=O)CCCC3)Nc1cccc(C(F)(F)F)c1 | 0.94
Cc1ccc(-n2cc(-c3ccc4c(c3)OCO4)nc2SCC(=O)Nc2cc(C)cc(C)c2)cc1 | 0.49*
O=C(CC1(O)C(=O)N(CCc2ccccc2)c2ccc(Br)cc21)c1ccccc1 (stereo not drawn) | 0.63
CCCN(C(=O)Cc1c(C(=O)O)n(CC)c2ccccc12)c1cccc(C)c1 | 1
OCC1OC(n2cnc3c(NCc4ccccc4)ncnc32)C(O)C1O (stereo not drawn) | 0.95
Cc1nc(N)sc1-c1csc(Nc2cccc(Cl)c2)n1 | 0.77
Cc1ccc(C)c(-c2csc(Nc3ccc4c(c3)OCO4)n2)c1 | 0.35*
COc1ccc(-c2nc(-c3cccs3)[nH]c2-c2ccccc2)cc1OC | 0.89
SMILES | CBX7 inh
O=C(CSc1nnc(Cc2cc(=O)[nH]c(=O)[nH]2)n1-c1ccc(F)cc1)Nc1ccccc1 | 1.1
O=C(CC(Sc1cccc2cccnc12)c1ccc(OC(F)F)cc1)c1ccco1 (stereo not drawn) | 0.0051*
Cc1ccc(C)c(NCC(O)Cn2c3ccccc3c3ccccc32)c1 (stereo not drawn) | 0.68
COc1ccc(-c2nc(SCC(=O)NC3CCCC3)c(-c3ccc(C)cc3)[nH]2)cc1OC | 0.99
COc1ccc(NC(=O)c2c(NCc3cccnc3)sc3c2CCCC3)c(OC)c1 | 0.31*
Brc1ccc(-c2nnc3ccc(N4CCCCC4)nn23)cc1 | 0.98
COc1cc(OC)cc(-c2nc(-c3ccccc3)c(-c3ccc(Cl)cc3)[nH]2)c1 | 0.56
Cc1ccc(S(=O)(=O)Nc2nc3ccccc3nc2N2CCN(C)CC2)cc1 | 1
COc1cccc(N2CCN(C(=O)CCCC3=NS(=O)(=O)c4ccccc4N3)CC2)c1 | 1
CCc1ccc2nc(N3CCC(C(=O)NCC4CCCO4)CC3)sc2c1 (stereo not drawn) | 1.1
Cc1cccc(CN2CCN(CC(=O)N3CCc4ccccc4C3)C2=O)c1 | 1.1
CCCC(=O)NC(c1ccccc1OC)c1cc(Cl)c2cccnc2c1O (stereo not drawn) | 0.84
COc1ccc(OC)c(CCNC(=O)Cn2ncc3c2-c2ccccc2OC3)c1 | 0.94
Cn1cnc2cc(NCc3ccccc3Cl)ccc21 | 0.92
COc1cccc(CNS(=O)(=O)c2ccc3[nH]cc(C(=O)O)c(=O)c3c2)c1 | 0.9
CN(C)S(=O)(=O)c1ccc(C(=O)Nc2nnc(-c3ccc(F)cc3)o2)cc1 | 0.044*
Cc1ccc(NC(=O)c2c(C)nc(Nc3nc4ccccc4o3)nc2C)cc1 | 1.1
CCCCSCCCNC(=O)C1CCN(Cc2nc(-c3ccccc3C)oc2C)CC1 | 1.1
CCOC(=O)c1cnc2ccc(OCC)cc2c1Nc1ccc2c(c1)OCCO2 | 0.87
COc1ccc(C(=O)CC2(O)C(=O)N(Cc3ccc(Cl)cc3)c3ccccc32)cc1 (stereo not drawn) | 0.77
Cc1ccc2cc(CCNC(=O)CCC3CCCCC3)c(=O)[nH]c2c1C | 1.1
Cc1onc(-c2ccccc2)c1C(=O)Nc1ccc(Br)cc1F | 1
Cc1ccc(CNC(=O)CCN2C(=O)COc3ccccc32)cc1 | 1
Cc1ccc(NC(=O)[C@H](Cc2ccccc2)N2Cc3ccccc3C2=O)cc1F | 0.68
Cc1cc(NC(=O)CSc2nnc(CNC(=O)COc3ccc(Cl)cc3)o2)no1 | 0.21*
SMILES | CBX7 inh
CC(C)n1cnc2cc(NCc3ccccn3)ccc21 | 0.23*
Cc1nnc2ccc(NCCCc3ccccc3)nn12 | 1
COc1cc(S(=O)(=O)NCCc2c(C)[nH]c3ccc(C)cc23)c(C)cc1C | 0.35*
CCCCn1cnc2cc(NCc3ccccc3OCC)ccc21 | 0.19*
COc1ccc(Nc2nc(-c3cccs3)cs2)cc1 | 0.75
COc1ccccc1C(CCNCc1ccc2c(c1)OCO2)c1ccc2c(c1)OCO2 (stereo not drawn) | 0.79
Cc1ccc(OCCn2c(C3CC(=O)N(c4cc(C)ccc4C)C3)nc3ccccc32)cc1 (stereo not drawn) | 0.49*
Cc1ccc(S(=O)(=O)Nc2ccccc2CNc2cccc3cccnc23)cc1 | 0.92
